In the supplement of paper PMC8975748:
Counter-ions that a name gives are not always drawn.

Tested on: Saccharomyces cerevisiae BY4741 SeMeCo community
Assay: z-score of subpopulation abundance vs DMSO median, subpopulation auxotrophic for LU; higher = larger share of this subpopulation than in DMSO controls
Conditions: 10 µM; 24 h; SM minimal medium; subpopulation (auxotrophy): LU
Method: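 Fluorescent four-plasmid SeMeCo (self-establishing metabolically cooperating S. cerevisiae BY4741 community; plasmids pH-mRuby2, pL-mWasabi, pU-eCFP, pM-TagRFP657) was grown 24 h in minimal SM medium with each Selleck FDA-approved drug at 10 µM in 384-well plates. Cells were fixed and imaged by high-content confocal microscopy. For each auxotrophic subpopulation (and the prototroph), a z-score gives the deviation from the DMSO vehicle-control population median.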

First: CC(=O)OCC(CCn1cnc2cnc(N)nc21)COC(C)=O [Famciclovir]
Second: CCOC(=O)C1=C[C@@H](OC(CC)CC)[C@H](NC(C)=O)[C@@H](N)C1 [Oseltamivir Phosphate]
The “z-score of subpopulation abundance” value of the first is higher: -0.41 for the first, -0.72 for the second.

First: Cc1cccc(Nc2ccccc2C(=O)O)c1C [Mefenamic Acid]
Second: O=C(O)c1cccnc1Nc1cccc(C(F)(F)F)c1 [Niflumic acid]
The “z-score of subpopulation abundance” value of the first is lower: -0.62 for the first, 0.28 for the second.

Going from `Cc1cc(NS(=O)(=O)c2ccc(N)cc2)no1` [Sulfamethoxazole sodium] to `CC(=O)NS(=O)(=O)c1ccc(N)cc1` [Sulfacetamide Sodium], the “z-score of subpopulation abundance” value rises from 0.09 to 0.61.

Going from `CCCN[C@H]1CCc2nc(N)sc2C1` [Pramipexole 2HCl Monohydrate] to `CO/N=C(\C(=O)N[C@@H]1C(=O)N2C(C(=O)[O-])=C(C[N+]3(C)CCCC3)CS[C@H]12)c1csc(N)n1` [Cefepime Dihydrochloride Monohydrate], the “z-score of subpopulation abundance” value rises from -0.67 to 0.05.

Going from `CN(C)CCOc1ccc(/C(=C(/CCCl)c2ccccc2)c2ccccc2)cc1` [Toremifene Citrate] to `CCCNCC(O)COc1ccccc1C(=O)CCc1ccccc1` (stereo not given) [Propafenone HCl], the “z-score of subpopulation abundance” value falls from 0.34 to -0.32.

Compared with `Oc1c(Cl)cc(Cl)c2cccnc12` [Chloroxine], `Clc1ccc(C(Cn2ccnc2)OCc2c(Cl)cccc2Cl)c(Cl)c1` (stereo not given) [Isoconazole nitrate] is lower in “z-score of subpopulation abundance” value: 11.5 for the first, -1.43 for the second.

Going from `C[C@H]1COc2c(N3CCN(C)CC3)c(F)cc3c(=O)c(C(=O)O)cn1c23` [Levofloxacin hydrate] to `O=C1Cc2cc(CCN3CCN(c4nsc5ccccc45)CC3)c(Cl)cc2N1` [Ziprasidone HCl], the “z-score of subpopulation abundance” value falls from 1.73 to -0.33.

First: CC[C@H](c1ccc(O)cc1)[C@@H](CC)c1ccc(O)cc1 [Hexestrol]
Second: CC/C(=C(/CC)c1ccc(O)cc1)c1ccc(O)cc1 [Diethylstilbestrol]
The “z-score of subpopulation abundance” value of the first is lower: -1.49 for the first, -1.48 for the second.

Compared with `CC1=C(CC(=O)O)c2cc(F)ccc2/C1=C\c1ccc([S+](C)[O-])cc1` (stereo not given) [Sulindac], `CC(C)c1nc(N(C)S(C)(=O)=O)nc(-c2ccc(F)cc2)c1/C=C/[C@@H](O)C[C@@H](O)CC(=O)O` [Rosuvastatin Calcium] is higher in “z-score of subpopulation abundance” value: -0.59 for the first, 1.26 for the second.

Going from `CCN1CCN(C(=O)N[C@@H](C(=O)N[C@@H]2C(=O)N3[C@@H]2SC(C)(C)[C@@H]3C(=O)O)c2ccccc2)C(=O)C1=O` [Piperacillin Sodium] to `CC1(C)S[C@@H]2[C@H](NC(=O)[C@H](NC(=O)N3CCNC3=O)c3ccccc3)C(=O)N2[C@H]1C(=O)O` [Azlocillin sodium salt], the “z-score of subpopulation abundance” value falls from -0.03 to -0.34.

First: CC(=O)OCC1=C(C(=O)O)N2C(=O)[C@@H](NC(=O)Cc3cccs3)[C@H]2SC1 [Cephalothin]
Second: CO/N=C(\C(=O)N[C@@H]1C(=O)N2C(C(=O)O)=C(CSc3nc(C)c(CC(=O)O)s3)CS[C@H]12)c1csc(N)n1 [Cefodizime Sodium]
The “z-score of subpopulation abundance” value of the first is lower: -0.87 for the first, 0.22 for the second.

Going from `CN1CCN(CCCN2c3ccccc3Sc3ccc(Cl)cc32)CC1` [Prochlorperazine dimaleate salt] to `Clc1ccc2c(N3CCN(CCCN4CCN(c5ccnc6cc(Cl)ccc56)CC4)CC3)ccnc2c1` [Piperaquine phosphate], the “z-score of subpopulation abundance” value falls from -0.07 to -0.13.

Going from `CN1[C@@H]2CC[C@H]1C[C@@H](OC(=O)c1c[nH]c3ccccc13)C2` [Tropisetron HCl] to `O=C(c1ccc(F)cc1)C1CCN(CCn2c(=O)[nH]c3ccccc3c2=O)CC1` [Ketanserin], the “z-score of subpopulation abundance” value falls from 1 to -0.66.

Compared with `CO/N=C(\C(=O)N[C@@H]1C(=O)N2C(C(=O)O)=CCS[C@H]12)c1csc(N)n1` [Ceftizoxime sodium], `CC1(C)S[C@@H]2[C@H](NC(=O)Cc3ccccc3)C(=O)N2[C@H]1C(=O)O.CCN(CC)CCOC(=O)c1ccc(N)cc1` [Penicillin G Procaine] is higher in “z-score of subpopulation abundance” value: -0.54 for the first, 0.41 for the second.

Going from `O=C(CCCN1CCC(O)(c2ccc(Cl)cc2)CC1)c1ccc(F)cc1` [Haloperidol] to `CN(C)CC(c1ccc(O)cc1)C1(O)CCCCC1` (stereo not given) [Desvenlafaxine], the “z-score of subpopulation abundance” value rises from -0.75 to -0.16.

First: NC(=O)[C@@H]1CC[C@@H]2CN1C(=O)N2OS(=O)(=O)O [Avibactam sodium]
Second: Cc1ccc(S(=O)(=O)NC(=O)NN2CC3CCCC3C2)cc1 (stereo not given) [Gliclazide]
The “z-score of subpopulation abundance” value of the first is higher: 1.12 for the first, -0.08 for the second.

Going from `COCCCOc1ccnc(C[S+]([O-])c2nc3ccccc3[nH]2)c1C` (stereo not given) [Rebeprazole sodium] to `COc1ccnc(C[S+]([O-])c2nc3cc(OC(F)F)ccc3[nH]2)c1OC` (stereo not given) [Pantoprazole], the “z-score of subpopulation abundance” value rises from -0.77 to 0.17.

First: CN1CCC(=C2c3ccccc3CCc3sccc32)CC1 [Pizotifen Malate]
Second: COc1ccc2c3c1O[C@H]1C[C@@H](O)C=C[C@@]31CCN(C)C2 [Galanthamine HBr]
The “z-score of subpopulation abundance” value of the first is higher: 0.03 for the first, 0.01 for the second.

Compared with `O=C(O)CCNC(=O)c1ccccc1` [Betamipron], `CC(C)[N+](C)(CCOC(=O)C1c2ccccc2Oc2ccccc21)C(C)C` [Propantheline bromide] is lower in “z-score of subpopulation abundance” value: -0.21 for the first, -0.92 for the second.

First: CC[C@H](C)[C@H](N)C1=N[C@H](C(=O)N[C@@H](CC(C)C)C(=O)N[C@H](CCC(=O)O)C(=O)N[C@H](C(=O)N[C@H]2CCCCNC(=O)[C@H](CC(N)=O)NC(=O)[C@@H](CC(=O)O)NC(=O)[C@H](Cc3cnc[nH]3)NC(=O)[C@@H](Cc3ccccc3)NC(=O)[C@H]([C@@H](C)CC)NC(=O)[C@@H](CCCN)NC2=O)[C@@H](C)CC)CS1 [Bacitracin]
Second: CCC[C@@H]1C[C@@H](C(=O)N[C@@H]([C@H]2O[C@H](SC)[C@H](O)[C@@H](O)[C@H]2O)[C@@H](C)O)N(C)C1 [Lincomycin HCl]
The “z-score of subpopulation abundance” value of the first is higher: 0.64 for the first, -0.63 for the second.
